Assay outcomes: PubChem BioAssay, National Center for Advancing Translational Sciences (NCATS)
ALDH1A1 inh = ALDH1A1 (human) enzyme inhibition; P00352; Purified ALDH1A1, NADH fluorescence, propionaldehyde substrate; Potency, µM (series often up to 75.3 µM), without a hit: top-dose activity, negative = inhibition, hits mostly inhibitors; 220,000 tested, 7.3% active; active means well fitted inhibition curve with a large enough effect, not every such curve was filed as active; inconclusive means small, poorly fitted or top-dose-only effect, or another doubt; inactive means no such curve, though single readings can be large or run the other way;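 further: potency means the concentration at half of the fitted maximal effect; plate controls were no enzyme wells and a reference inhibitor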
Target sequence (P00352 whole entry, looked up): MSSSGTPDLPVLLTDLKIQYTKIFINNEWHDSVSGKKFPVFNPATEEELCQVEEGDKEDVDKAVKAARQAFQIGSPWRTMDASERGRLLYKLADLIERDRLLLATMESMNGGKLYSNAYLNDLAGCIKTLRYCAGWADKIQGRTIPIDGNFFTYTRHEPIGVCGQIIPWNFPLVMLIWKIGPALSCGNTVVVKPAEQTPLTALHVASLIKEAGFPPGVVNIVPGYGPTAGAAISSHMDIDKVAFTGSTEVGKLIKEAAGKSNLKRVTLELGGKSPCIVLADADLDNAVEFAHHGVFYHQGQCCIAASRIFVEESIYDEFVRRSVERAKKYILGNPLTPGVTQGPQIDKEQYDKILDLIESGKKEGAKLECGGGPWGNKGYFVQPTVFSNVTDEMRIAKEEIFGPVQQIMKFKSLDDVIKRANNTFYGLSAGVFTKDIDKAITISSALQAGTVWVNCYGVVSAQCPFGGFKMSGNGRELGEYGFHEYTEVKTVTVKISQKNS
CBFb-RUNX1 inh = CBF-beta/RUNX1 interaction disruption | 230,000 tested, under 10 active | Potency, µM (series often up to 59.8 µM), without a hit: top-dose activity, negative = inhibition, actives largely listed as inhibitors | AlphaScreen CBFb-His/RUNX1-biotin binding, biochemical | Q01196+Q13951 | AID 1477; further: % of control where 0% means no effect
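His-tagged CBF-beta and biotinylated RUNX1 (30 nM each) were premixed 20 min at room temperature, exposed to compound for 15 min, then given nickel-chelate and streptavidin AlphaScreen beads (50 ng each). After 90 min, AlphaScreen signal was read.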
PNC inhibitor = inhibitors of perinucleolar compartment assembly; 140,000 tested, 3.1% active; activity change (PNC), negative = inhibition, % at 10 µM; AID 2417; PC3M PTB-GFP, PNC prevalence imaging, 16 h; active compounds read low;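 active means readout at or below -70, meaning at least 70% loss of cells showing the perinucleolar compartment, a nuclear body marking cancer cells; inconclusive means readout between -30 and a set limit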;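 further: plate controls were DMSO wells for no effect and camptothecin positive control wells for full effect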
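PC3M cells stably expressing PTB-GFP, 750–1000 cells/well, treated 16 h at 37 °C with compound (23 nl of library stock), in duplicate. After paraformaldehyde fixation and Hoechst stain, imaged at 20x; PNC prevalence scored by image analysis.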
HPGD inh = blocks human HPGD enzyme activity. 150,000 tested, 4.3% active. P15428. purified HPGD, NADH fluorescence kinetic, PGE2 substrate. Potency, µM, for inactives: top-dose activity change, negative = inhibition, usual class: inhibitors; active means well fitted inhibition curve with a large enough effect, not every such curve was filed as active; inconclusive means small, poorly fitted or top-dose-only effect, or another doubt; inactive means no such curve, though single readings can be large or run the other way; further: potency means the concentration at half of the fitted maximal effect; on the % scale 0 is the no-effect control and ±100 the full control effect
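NADH formation kinetics: reaction with 30 uM PGE2 and 1 mM NAD+ (final), 20 nM enzyme, Tris-HCl pH 8 with Tween 20, after 15 min compound preincubation at room temperature. Fluorescence change, last versus first of five reads.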
HTT aggregate = mutant huntingtin aggregation inhibition; 220,000 tested, 1.1% active; PC12 HttQ103-GFP aggregates, Acumen cytometry, 40 h; Potency, µM (top dose mostly 46.1 µM), for inactives: at the highest dose activity change, negative = inhibition, hits mostly inhibitors; further: potency means the concentration at half of the fitted maximal effect; on the % scale 0 is the no-effect control and ±100 the full control effect; nearly all actives have a fitted effect of over 60% in size
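Steps: seed 1500 PC12 HTTQ103-GFP cells/well; add tebufenozide, 100 nM final; add compound titration; add ATPLite reagent; quantify GFP aggregates by laser scanning cytometry.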
HTT ATP protect = cytoprotection in Huntington HTT-Q103 PC12 cell model. PC12 HTT-Q103 induced, cytoprotection, ATP luminescence, 40 h. 230,000 tested, 0.14% active. Potency, µM (doses to about 56.4 µM), for the others: cytoprotection (ATP increase), actives largely listed as activators; further: potency means the concentration at half of the fitted maximal effect; % of control where 0% means no effect; nearly all actives have a fitted effect of over 45% in size
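ATP quantification (ATPlite) reports survival of PC12 cells in which tebufenozide, 100 nM final, switches on Htt exon 1 with 103 glutamines linked to GFP; compounds are titrated.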
An asterisk follows results filed as active; ? = inconclusive; . = no result shown; ! = not active in a repeat; [ ] = another dose, or the depositor's remark. Compounds with a hit are over-represented: about 11% of the library has one in this group of screens. Unless noted, the call rests on the fitted dose curve; in most records, active means well fitted curve in the direction sought with a large enough effect; inconclusive means small, poorly fitted or top-dose-only effect, or another doubt; inactive means no such curve, though single readings can be large; an effect the other way counts as inactive or inconclusive.

SMILES	ALDH1A1 inh	CBFb-RUNX1 inh	PNC inhibitor	HPGD inh	HTT aggregate	HTT ATP protect
Cc1cccc(/C=N/n2c(-c3ccncc3)n[nH]c2=S)c1	-13%	1%	?	16µM*	-24%	10%[10 µM]
Cc1ccc(CN(C)C(=O)c2cc(COc3ccc(F)cc3Cl)on2)o1	7.1µM*	-2%	.	.	18%[9.22 µM]	28%[10 µM]
N=C1/C(=C/c2coc3ccccc3c2=O)C(=O)N=C2SC(c3ccco3)=NN12	.	-12%	.	.	1%[9.22 µM]	9%[10 µM]
O=C(Cn1cnc2c(nnn2Cc2ccccc2)c1=O)NCc1ccco1	3%	2%	?	14µM*	-35%	-12%
COc1ccccc1NC=C1C(=O)OC2(CCCCC2)OC1=O	0.056µM*	2%	5	?	-1%[9.22 µM]	-30%
C=C1CC[C@H](O)C/C1=C/C=C1\CCC[C@]2(C)[C@H]1CC[C@H]2[C@@H](C)/C=C\[C@@H](C)C(C)C	-4%[20.9 µM]	4%[21.7 µM]	.	-6%	.	-33%[17.1 µM]
C[C@@]12CCC(OC(=O)c3ccccc3)CC1CCc1ccccc12 (some centres undefined)	3%	.	.	-18%	.	.
Cc1ccc(NC(=O)Cn2ccsc2=N)c([N+](=O)[O-])c1	7.1µM*	5%	.	.	2%	-6%
O=[N+]([O-])c1ccc(Cl)c(/C=N/N2CCN(c3ccccc3)CC2)c1	-4%	-23%	7	-24%	9%	-22%
Cc1cc(OCC(F)(F)C(F)(F)C(F)(F)C(F)(F)C(F)(F)C(F)F)nc(N)n1	-4%	3%	23	-19%	-7%	29%
CO[C@H]1C[C@@H]2CC[C@@H](C)[C@@](O)(O2)C(=O)C(=O)N2CCCC[C@H]2C(=O)OC([C@H](C)C[C@@H]2CC[C@@H](O)[C@H](OC)C2)CC(=O)[C@H](C)/C=C(\C)[C@@H](O)[C@@H](OC)C(=O)[C@H](C)C[C@H](C)/C=C/C=C/C=C/1C (some centres undefined)	18µM*!	14%	.	-10%	.	-81%
COc1ccc(C2NC(=S)NC(O)(C(F)(F)F)C2C(=O)c2cccs2)cc1 (centres undefined)	10µM*	4%	17	2%	13%	-2%[10 µM]
COc1cccc2c1NC(C(=O)O)C1CC=CC21 (centres undefined)	8.9µM*	.	-10	?	-11%	14%[10 µM]
CC1CCN(c2nc3c(c(=O)[nH]c(=O)n3C)n2CC(C)CSc2nnnn2-c2ccccc2)CC1 (centres undefined)	20µM*	6%	7	-5%	?	25%[10 µM]
Cc1c(N2C(=O)c3ccc(Br)cc3C2=O)c(=O)n(-c2ccccc2)n1C	2%	2%	35	1%	-1%	7%
COC(=O)c1csc2c(C(F)(F)F)cc(N3CCN(C(=O)Nc4ccccc4)CC3)nc12	.	10%	.	.	-27%[9.22 µM]	1%[10 µM]
CC(=O)Nc1nnc(CSCc2ccc(F)cc2)s1	.	-4%	.	.	15%[9.22 µM]	12%[10 µM]
CNC(=O)[C@H](C)/C=C(\c1cccnc1)C(NC(=O)OCc1ccccc1)c1ccc(C(=O)OC)cc1 (some centres undefined)	1%	-12%	.	-15%	.	3%
Cc1ccc(C(NC(=O)C(C)C)c2cc([N+](=O)[O-])c3cccnc3c2O)cc1 (centres undefined)	-2%	?	?	-15%	20µM*	-33%[10 µM]
COc1ccc(-n2c(SCC(=O)N/N=C(\C)c3cccnc3)nc3ccccc3c2=O)cc1	.	8%	.	.	-2%[9.22 µM]	28%[10 µM]
CCCSc1nnc(CSc2nc3nc(C)cc(C)n3n2)o1	5%	5%	-11	-12%	2%	-19%
Cc1cc(C)cc(OCC(=O)OCC(=O)NCc2ccco2)c1	35µM*	-4%	11	-6%	5%[9.22 µM]	7%
Cc1nc(N2CCN(c3ccccc3)CC2)c2c3c(sc2n1)CCC3	2%	-7%	1	-3%	?	-11%
O=c1c2ccccc2cnn1-c1ccc2ccccc2c1	?	4%	14	-13%	2%	-71%
Cc1cc2n(n1)SC(Nc1ccc(F)cc1)N2 (centres undefined)	28µM*	4%	37	-13%	-18%	-4%[10 µM]
SMILES	ALDH1A1 inh	CBFb-RUNX1 inh	PNC inhibitor	HPGD inh	HTT aggregate	HTT ATP protect
COc1ccc(NS(=O)(=O)c2ccc3nc(COc4ccc(Cl)c(C)c4)[nH]c3c2)cc1	-13%	-8%	-106*	.	?	-6%[10 µM]
NCCC1CCCC(CCN)N1 (centres undefined)	6%	8%	.	4%	.	.
CC(C)c1cc(C(=O)Nc2cc(Cl)ccc2O)no1	3%	17%	-5	5.6µM*	?	0%
Cc1ccccc1NS(=O)(=O)c1cc(S(C)(=O)=O)ccc1Cl	20µM*	-4%	17	-2%	1%	6%[0.074 µM]
Cc1cc2ccccn2c1C(=O)c1ccc([N+](=O)[O-])o1	?	.	.	.	-3%[9.22 µM]	-11%[10 µM]
CC[C@@H](c1ccccc1)n1c(=O)n2n(c1=O)[C@H]1[C@H](O)[C@H]3O[C@H]3C(=O)[C@H]1CC2	-1%[13.5 µM]	7%[13.1 µM]	.	.	.	-11%[10 µM]
O=C(NCC1OCCc2ccccc21)c1ccco1 (centres undefined)	7.9µM*	5%	18	-21%	12%	-8%
CN(NC(=S)Nc1ccc(OC(F)F)cc1)C(=S)Nc1ccc(OC(F)F)cc1	22%	-1%	-1	18µM*	?	-94%[10 µM]
COC(=O)C(CCCCN1C(=O)C2C3C=CC(C3)C2C1=O)N1C(=O)C2C3C=CC(C3)C2C1=O (centres undefined)	?	-2%	25	-14%	-4%	-6%[0.074 µM]
CCCCC/C=C\C/C=C\C/C=C\CCCCCCC(=O)NCCCC(=O)O	-2%	-15%	.	3%	.	-34%
N#C/C(=C1/CCCCCN1)c1nc2ccccc2[nH]1	8.9µM*	6%	-18	-26%	1%	-20%
CCOC(=O)C1=C(CSc2nc(CC)c(C)cc2C#N)OC(N)=C(C#N)C1c1ccccc1 (centres undefined)	?	0%	-7	-22%	3%[9.22 µM]	-3%
